Reference: PubChem BioAssay (NCI)
Several values for one entry are separate records, joined by “and”; a condition that tells them apart may be missing. Identical values can stand only once. The panel holds about 83,000 compounds, 20% with a hit somewhere; the sample as a whole holds those more often.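 For each line, cells grew in 96-well plates with the test compound present at a single concentration for 48 hours.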 Activity calls are given as the source filed them. The calls were made as follows: active = growth percent below 10; inactive = the rest.

tested on: MDA-MB-468 breast; assay: NCI-60 one-dose screen, 48 h (100 = growth as untreated, 0 = no growth, -100 = all killed); conditions: 10 µM unless noted

Structure (SMILES) | growth
O=c1cc(-c2ccccc2)oc2c(O)c(O)ccc12 | 79.5% (inactive)
COc1cc(C(=O)NNC(=O)c2ccccc2O)cc(OC)c1OC | 103% (inactive)
Nc1nc2c(c3cnccc13)C(c1cccc(Cl)c1)Cc1cnccc1-2 (stereo unspecified) | -15.9% (active)
N#CC(C#N)N=Nc1ccc(Cl)cc1 | -17.6% (active)
COC(=O)[C@H](NC(=O)C1(C)CCC[C@]2(C)[C@H]3C[C@H]4C(C(C)C)=C[C@]3(CC[C@@H]12)[C@@H]1C(=O)CCC(=O)[C@@H]14)C(C)C (stereo partly specified) | 101% (inactive)
COc1ccc(C(O)c2cc3c(N)c(C(=O)Nc4ccc(Cl)cc4)sc3nc2C)cc1 (stereo unspecified) | 3.39% (active)
CN(C)c1ccc(C(C#N)(c2ccccc2)c2ccc(N(C)C)cc2)cc1 | 82.8% (inactive)
C[N+]1(CCCCC[N+]2(C)CCCC2)CCCC1 | 117% (inactive)
C=C(C)[C@@H]1CC[C@]2(C(=O)O)CC[C@]3(C)[C@H](CC[C@@H]4[C@@]5(C)C[C@@H](CC#Cc6ccc(Cl)cc6)C(=O)C(C)(C)[C@@H]5CC[C@]43C)[C@@H]12 | 16.9% (inactive)
CCCCNC(=O)Oc1ccc(/C(=C(/C)Cc2ccc(OC)cc2)c2ccc(OCCN(CC)CC)cc2)cc1 | 76.3% (inactive)
N#Cc1c(N)nc2c(nnn2-c2cccc(C(F)(F)F)c2)c1N | 76.4% (inactive)
CC1=CCC(OC(=O)C(C)(C)CCC(O)(C(=O)OC2(C(C)C)CCC3(C)OC3C2)C(C)C)(C(C)C)CC1 (stereo unspecified) | -64.4% (active)
CCOc1cc(-c2ccc[nH]2)[nH]c1/C=C1\N=C(C)C(C(=O)OC)=C1C | -86.9% (active)
COc1ccc(S(=O)(=O)N2CCN(c3cc4c(cc3F)c(=O)c(C(=O)O)cn4C3CC3)CC2)c(OC)c1 | 86.4% (inactive)
COc1cc(NC(=O)c2cc(OC)c3ccn(C)c3c2)cc2c1C[C@]1(C)CC[C@@H](O)C(C)(C)[C@H]1O2 | 69.6% (inactive)
Cc1cc(N)n(S(=O)(=O)c2oc(-c3ccccc3)nc2C#N)n1 | 72.9% (inactive)
N=C(N)c1ccc(-c2ccc(-c3cccs3)o2)cc1 | -40.5% (active)
CC1=C(O)C(=O)CC1 | 104% (inactive)

Structure (SMILES) | growth
CCCCOc1ccc(S(=O)(=O)N2CCN(c3nc(C)cc(N4CCOCC4)n3)CC2)cc1 | 34.8% (inactive)
Cc1cc2nc3c4cc([N+](=O)[O-])cc([N+](=O)[O-])c4n(CCN(C)C)c3nc2cc1C | 104% (inactive)
CCOC(=O)c1ccc(NC(=O)Nc2nncs2)cc1 | 12.5% (inactive)
COc1ccc(-c2cnnn2-c2nonc2-n2cccc2)cc1 | 4.28% (active)
CC(=O)Oc1cc(C(C)C)c(OCCN(C)C)cc1C | 110% (inactive) and 104% (inactive)
O=C(CCN1CCOCC1)Nc1ccc(Cn2nnc3c2C(=O)c2nnn(Cc4ccc(NC(=O)CCN5CCOCC5)cc4)c2C3=O)cc1 | -72.2% (active)
O=C(O)c1ccccc1.[Ag] | 90.4% (inactive)
CN1CCN(CC(=O)Nc2nc3c(s2)Nc2cc(Cl)c(Cl)cc2NC3=O)CC1 | 114% (inactive)
CC(=O)OC[C@@]12Oc3c(cccc3-c3ccc(O)c4c3O[C@]3(COC(C)=O)C(=C4O)C(=O)C[C@H](C)[C@@H]3OC(C)=O)C(O)=C1C(=O)C[C@H](C)[C@@H]2OC(C)=O | -30.2% (active)
Clc1ccc(C2CC(c3cccc(Nc4ccncc4)c3)=NN2c2ccccc2)cc1 (stereo unspecified) | 61.6% (inactive)
CCN1C(=O)N(CC)C2C1NN=c1s/c(=C3\C(=O)Nc4ccccc43)c(=O)n12 (stereo unspecified) | -20.9% (active)
COC(=O)c1c2c(c[n+]([O-])c1C)C(=O)C(NCc1ccccc1)=CC2=O | -57.7% (active)
CC(CCC(=O)O)[C@H]1CCC2C3C(=O)C[C@@H]4CC(=O)CC[C@]4(C)C3CC(=O)[C@@]21C (stereo partly specified) | 112% (inactive)
COc1cc2c(cc1O)[C@@]1(C)[C@H](c3ccccc3Br)OC(=O)N1CC2 | 61.1% (inactive)
Cn1cc(-c2nc(-c3cn(C)c4ncccc34)cs2)c2ccccc21 | -21.1% (active)
C=CC1=NC(C)(C)CC(C)O1 (stereo unspecified) | 109% (inactive)
O=C(/C(=C/c1ccccc1)CBr)c1ccccc1 | -10% (active)
COc1cc2c3c(n(CCCCNCCCn4c5c(c6cc(OC)c(OC)cc6c4=O)C(=O)c4cc6c(cc4-5)OCO6)c(=O)c2cc1OC)-c1cc2c(cc1C3=O)OCO2 | 97.7% (inactive)
